# Assay outcomes deposited in PubChem by Broad Institute.
# This is one part of a sample in which hits are shown more often than they occur.
# T cruzi growth-1: blocks T. cruzi growth in NIH3T3 culture; 77,000 tested, 5.9% active; inhibition, % at 8.34 µM; AID 624255; T. cruzi beta-gal in NIH3T3, GalScreen luminescence, 90 h;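 active = mean inhibition above about 93%, with at least 55% of replicates each passing it, limit read from the data, passing the limit was not always enough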
# C diff HTS: C. difficile growth inhibition; AID 1259249; Clostridium difficile clinical isolate growth, OD600, 24 h; hits give low values; growth activity, negative = inhibition, % at 16 µg/mL (by protocol); 86,000 tested, 0.25% active;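 active = mean growth activity at or below -80% and every replicate also at or below -80%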;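 note: 0% = DMSO wells and -100% = levofloxacin 16 µg/mL wells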
# T cruzi growth-2: blocks T. cruzi growth in NIH3T3 host cells | 5,600 tested, 72% active | shares compounds with T cruzi growth-1 | AID 651739 | T. cruzi beta-gal in NIH3T3, GalScreen luminescence, 90 h | inhibition, % at 8.35 µM;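 active = mean replicate inhibition above about 95% and at least 55% of replicates individually reaching it, limit read from the data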
# T cruzi growth-3: Trypanosoma cruzi proliferation inhibition; shares compounds with T cruzi growth-1; T. cruzi beta-gal in NIH3T3, GalScreen luminescence, 90 h; inhibition, % at 2.09 µM; 5,600 tested, 21% active; AID 651740;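 active = mean inhibition above about 95%, with at least 55% of replicates also reaching it, limit read from the data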;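 note: plate controls were neutral control median for no effect and positive control median for full effect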
# 3T3 cytotox: kills mouse NIH/3T3 fibroblasts; shares compounds with T cruzi growth-1; NIH/3T3 viability, CellTiter-Glo ATP luminescence, 90 h; cytotoxicity (signal decrease), % at 8.35 µM; 5,600 tested, 14% active;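 active = mean signal decrease across replicates above about 35% based on untreated-well scatter, with enough replicates individually passing, limit read from the data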;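 note: 0% = median of neutral control wells and 100% = median of positive control wells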
# 3T3 cytotox 2: NIH/3T3 (mouse) viability loss | shares compounds with T cruzi growth-1 | NIH/3T3 viability, CellTiter-Glo ATP luminescence, 90 h | inhibition, % at 24.9 µM | 5,600 tested, 56% active | AID 651744;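 active = mean loss of cell viability signal at or above a set limit, and enough replicates individually reaching it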;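 note: 0% = median of neutral control wells and 100% = median of positive control wells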
# * marks the source's active call; other numbers are inactive results; . = no result shown.
SMILES,T cruzi growth-1,C diff HTS,T cruzi growth-2,T cruzi growth-3,3T3 cytotox,3T3 cytotox 2
C[C@H](CO)N1C[C@H](C)[C@H](CN(C)S(=O)(=O)c2ccc(C#N)cc2)Oc2ncc(C#Cc3cccc(F)c3)cc2C1=O,11,3,.,.,.,.
O=C(c1ccccc1)N1CC[C@@H]2[C@@H](CO)Nc3ccc(-c4ccc(F)cc4)cc3[C@@H]21,69,-2,.,.,.,.
O=C(c1cccc(F)c1)N1CC[C@@H]2[C@H](CO)Nc3ccc(-c4ccccc4F)cc3[C@@H]21,31,-7,.,.,.,.
CCCN(C)C[C@@H]1Oc2cc(C#Cc3ccccc3OC)ccc2S(=O)(=O)N([C@@H](C)CO)C[C@@H]1C,50,11,.,.,.,.
C[C@H](CO)N1C[C@H](C)[C@H](CN(C)S(=O)(=O)c2ccccc2F)Oc2cc(C#Cc3ccccc3)ccc2S1(=O)=O,125*,17,110*,79,-1,0
CCCNC(=O)N1CC2(CCN(C(=O)C3CCOCC3)CC2)c2c([nH]c3cc(OC)ccc23)[C@@H]1CO,.,5,.,.,.,.
C[C@@H]1CN([C@@H](C)CO)S(=O)(=O)c2ccc(C3=CCCCC3)cc2O[C@@H]1CN(C)C(=O)Cc1ccncc1,97*,-2,89,59,19,32*
O=C(C[C@H]1CC[C@H]2[C@@H](COC[C@@H](O)CN2C(=O)Nc2ccc(Cl)c(Cl)c2)O1)NCc1ccc(Cl)cc1,88,-69,.,.,.,.
Cc1noc(C)c1NC(=O)N(C)C[C@H]1Oc2ccc(NC(=O)NC(C)C)cc2CC(=O)N([C@@H](C)CO)C[C@@H]1C,19,-3,.,.,.,.
C[C@@H]1CCCCO[C@H](CN(C)S(=O)(=O)c2ccc(Cl)cc2)[C@H](C)CN([C@H](C)CO)C(=O)c2cc(NC(=O)C3CCCCC3)ccc2O1,110*,-1,101*,108*,-12,8
CCCNC(=O)N1[C@@H](C#N)[C@H](c2ccc(C3=CCCCC3)cc2)[C@@H]1CO,103*,-22,98*,107*,21,33*
Cc1ccccc1-c1ccc2c(c1)O[C@@H](CN(C)C(=O)Nc1ccc(C(F)(F)F)cc1)[C@@H](C)CN([C@@H](C)CO)S2(=O)=O,92,20,.,.,.,.
COc1ccccc1NC(=O)N[C@H]1CC[C@@H](CC(=O)N[C@H](C)c2ccccc2)O[C@@H]1CO,-10,.,.,.,.,.
C[C@@H](NC(=O)[C@H]1N[C@H]2c3ccc(C4=CCCC4)c(=O)n3C[C@H]2[C@@H]1CO)c1ccccc1,1,-5,.,.,.,.
